The values below come from the supplement of paper PMC6555819.

Common to all, as to assay: PBM binding z-score (relative to random genomic background probes); higher = stronger binding; sequences stand for … in GC…GCGATTGACAGCGTAGAATGAAGG
The subject of assay [1] is PPARg:RXRa DBDmut IVT, anti-RXR (DBD mutation: RXRa K156A/R161A, NR concentration 270 nM, RXRa partner concentration 90 nM). An outline of the steps: (§1)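 Probes were double-stranded and carried 34-nt variable regions with direct-repeat seeds, single-nucleotide variants, half-site ablations and random human genomic background sequences, printed on custom Agilent 4×180K protein-binding microarrays. Arrays were incubated 1 h with ligand-free nuclear receptor dimers in PBS pH 7.4, 2% milk, 0.02% Triton X-100, 1 mM DTT, 0.2 mg/mL BSA and 0.4 mg/ml salmon testes DNA. Antibodies against each partner (one per run) detected binding, and scanned fluorescence was regression-normalized. Binding z-scores use the random background probes as reference.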

The subject of assay [2] is PPARg:RXRa IVT, anti-PPARg (NR concentration 270 nM, RXRa partner concentration 90 nM). An outline of the steps:
as §1

Assay [3] relates to PPARg DBDmut:RXRa IVT, anti-PPARg (DBD mutation: PPARg1 K132A/R137A, NR concentration 270 nM, RXRa partner concentration 90 nM). An outline of the steps: as §1
The subject of assay [4] is PPARg DBDmut IVT, anti-PPARg (DBD mutation: PPARg1 K132A/R137A, NR concentration 270 nM). A digest of the protocol: as §1
Assay [5] deals with PPARg homodimer (NR concentration 180 nM). An outline of the steps: as §1
Assay [6] deals with PXR:RXRa (NR concentration 270 nM, RXRa partner concentration 90 nM). A digest of the protocol: as §1
Assay [7] has as its system PXR homodimer (NR concentration 270 nM). An outline of the steps: as §1
Assay [8] concerns RARa:RXR (NR concentration 270 nM, RXRa partner concentration 90 nM). A digest of the protocol: as §1
In assay [9] the test system is RARa homodimer (NR concentration 270 nM). A digest of the protocol: as §1
Assay [10] relates to RARb:RXRa (NR concentration 270 nM, RXRa partner concentration 90 nM). An outline of the steps:
as §1

In assay [11] the test system is RARb homodimer (NR concentration 270 nM). A digest of the protocol:
as §1

Assay [12] relates to RARg:RXRa (NR concentration 270 nM, RXRa partner concentration 90 nM). A digest of the protocol: as §1
Assay [13] concerns RARg homodimer (NR concentration 270 nM). A digest of the protocol:
as §1

The test system of assay [14] is RXRa DBDmut IVT, anti-RXR (DBD mutation: RXRa K156A/R161A, NR concentration 90 nM). An outline of the steps:
as §1

The subject of assay [15] is RXRa homodimer (NR concentration 180 nM). A digest of the protocol:
as §1

Assay [16] relates to THRa:RXRa (NR concentration 90 nM, RXRa partner concentration 90 nM). A digest of the protocol:
as §1

Assay [17] concerns THRa homodimer (NR concentration 90 nM). An outline of the steps: as §1
Assay [18] deals with VDR homodimer (NR concentration 270 nM). A digest of the protocol:
as §1

With TAGCCTAGTTCATGGGCCAGTATACCACGCGAAC, the PBM binding z-score was 0.459 in [1]; 0.731 in assay [2]; -0.299 in [3]; -0.226 in [4]; -0.229 in [5]; 0.408 in [6]. Further, the PBM binding z-score in [7] was 0.205; in [8], 0.216; in assay [9] it was -0.319; in assay [10], 1.37; in assay [11], 1.05; in [12], 0.816. The PBM binding z-score in assay [13] came out at 0.746; in [14] it was 1.37; in assay [15], 0.734; in assay [16], 0.187; in assay [17], 0.00574; in assay [18], 1.42.

CCGACTGGGGCAAATGTTACCATACTCAGTACGA: the PBM binding z-score was 4.63 in [1]; 3.74 in [2]; 0.00418 in assay [3]; 0.212 in assay [4]; 0.439 in [5]; -0.402 in assay [6]. Further, the PBM binding z-score was -0.187 in assay [7]; -0.273 in [8]; -0.109 in [9]; 0.683 in [10]; 0.264 in assay [11]; 0.382 in assay [12]. The PBM binding z-score in assay [13] was 0.67; in [14], 0.518; in [15], 0.184; in [16], -0.0523; in assay [17], -0.199; in [18] it was -0.144.

Regarding TTACCAAGGTGAGCTGAGGTCGTTTATCCAACTC, the PBM binding z-score in [1] is 0.956; in assay [2] it was 1.9; in assay [3] it was -0.2; in [4], -0.389; in [5], -0.278; in [6], 4.87. Besides, the PBM binding z-score in [7] was 0.621; in [8], 1.58; in assay [9] it was -1.08; in [10] it was 1.53; in [11], 1.47; in [12] it was 1.08. Also, the PBM binding z-score came to 0.862 in assay [13]; 0.292 in assay [14]; 1.27 in assay [15]; 4.58 in [16]; 2.09 in assay [17]; 2.23 in [18].

Regarding CCGACTGGGCCAAGGTTACCATAACGCACAGCCA, the PBM binding z-score is 1.61 in assay [1]; 1.71 in [2]; 0.193 in [3]; -0.788 in assay [4]; 0.313 in assay [5]; 0.153 in assay [6]. In addition, the PBM binding z-score is -0.166 in assay [7]; 0.508 in assay [8]; -0.101 in [9]; 0.98 in [10]; 0.94 in assay [11]; 0.614 in [12]. Besides, the PBM binding z-score in assay [13] is 0.453; in [14], -0.285; in assay [15], 0.719; in assay [16] it was 1.07; in assay [17], 0.784; in assay [18] it was -0.176.

GCTAGTTGGTCAGTACAAGGTCACACACCGGTCG: the PBM binding z-score in assay [1] was 0.892; in assay [2], 2.35; in assay [3] it was -0.0423; in assay [4], 0.196; in [5] it was 2.2; in assay [6], 3.74. Besides, the PBM binding z-score in assay [7] amounted to 1.58; in assay [8] it was 3.91; in assay [9] it was 0.633; in [10], 3.36; in [11], 4.39; in [12] it was 4.09. Moreover, the PBM binding z-score is 3.66 in assay [13]; 0.602 in assay [14]; 3.47 in assay [15]; 4.02 in assay [16]; 4 in assay [17]; 2.53 in assay [18].

Consider GCTATTAGCTGAAAGGGCAACCGAATGATTCTCG, for which the PBM binding z-score was 0.31 in assay [1]; 0.298 in [2]; -0.309 in assay [3]; -0.672 in assay [4]; 0.621 in assay [5]; 0.34 in assay [6]. Besides, the PBM binding z-score in assay [7] was -0.258; in assay [8] it was 0.809; in [9], -0.61; in [10] it was 1.76; in [11], 1.53; in assay [12] it was 0.817. The PBM binding z-score in assay [13] is 0.974; in assay [14], 0.616; in [15], 0.703; in assay [16], 0.363; in assay [17], -0.714; in assay [18], -0.0197.

In the case of ATCGAAAGGTCGACGAGGTCAGTATACACCGTTT, the PBM binding z-score in assay [1] stood at 1.29; in assay [2], 2.59; in assay [3] it was 1.42; in assay [4] it was 0.928; in assay [5] it was 2.73; in assay [6], 5.77. The PBM binding z-score amounted to 9.23 in assay [7]; 5.2 in assay [8]; 1.54 in [9]; 4.56 in assay [10]; 4.63 in assay [11]; 5.73 in assay [12]. Further, the PBM binding z-score in assay [13] was found to be 5.72; in assay [14] it was 2.48; in assay [15], 5.75; in assay [16], 4.67; in [17], 2.54; in assay [18], 4.57.

As to TCATATAGGTAAACAGCTGAAAGTCCGTAAGTTA, the PBM binding z-score was 3.93 in assay [1]; 2.25 in [2]; 1.07 in assay [3]; 0.733 in [4]; 0.646 in [5]; 0.928 in assay [6]. Moreover, the PBM binding z-score in assay [7] amounted to 0.555; in assay [8], 1.19; in [9] it was 0.977; in assay [10], 0.471; in assay [11], 0.0749; in assay [12], 0.25. Besides, the PBM binding z-score is 0.0863 in [13]; 1.64 in [14]; 0.623 in assay [15]; 0.172 in [16]; -0.236 in [17]; 0.162 in assay [18].
